Assay outcomes from PubChem BioAssay.
Vaccinia mCherry – inhibitors of vaccinia virus infection (mCherry reporter signal); Potency, µM (highest dose often 36.5 µM), for inactives: at the highest dose activity change, negative = inhibition, hits mostly inhibitors; hit rate 0.63% among 310,000; Vaccinia virus mCherry reporter infection, fluorescence; calls by dose curve; tested in A549 cells; further: nearly all actives have a fitted effect of over 35% in size
Marburg entry inh – inhibitors of Marburg virus binding or cell entry; hit rate 1.8% among 300,000; Potency, µM (titrated, usually from 37.8 µM), inactives show at the top dose activity change, negative = inhibition, usual class: inhibitors; AID 540276; Marburg virus pseudotyped entry inhibition, cell reporter; calls by dose curve; tested in HEK293 cells
Vaccinia Venus – inhibitors of vaccinia virus (Venus reporter); Potency, µM (titrated, usually from 36.5 µM), inactives show at the top dose activity change, negative = inhibition, hits mostly inhibitors; AID 720580; hit rate 0.46% among 330,000; Vaccinia virus Venus reporter expression, fluorescence; calls by dose curve; tested in A549 cells; further: nearly all actives have a fitted effect of over 30% in size
LASV entry inh – inhibitors of Lassa virus binding or cell entry | Lassa virus pseudotype entry inhibition, cell reporter | Potency, µM (doses to about 37.9 µM), for inactives: top-dose activity change, negative = inhibition, actives largely listed as inhibitors | hit rate 1.2% among 300,000; calls by dose curve; tested in HEK293 cells; further: nearly all actives have a fitted effect of over 50% in size
Numbers without * were called inactive; i = inactive; ? = inconclusive; . = no result given; + = active, no number; [ ] = remark or other dose. Shown are actives, neighbours in structure and some others; about 2.5% of the full set was active somewhere. On the % scale 0 is the no-effect control and ±100 the full control effect; potency means the concentration at half of the fitted maximal effect.

SMILES	Vaccinia mCherry	Marburg entry inh	Vaccinia Venus	LASV entry inh
COc1ccccc1[C@H]1/C(=C(\O)c2ccc(C)cc2)C(=O)C(=O)N1Cc1ccco1	.	-1%[46.1 µM]	.	.
CC(C)CC(=NNC(=O)c1ccncc1)c1cc(Cl)ccc1O	5.6µM*	?	?	3.2µM*
Cc1ccc2nc(NC(=O)c3ccco3)sc2c1	.	4.5µM*	?	1µM*
COc1ccc(CCNC(=S)Nc2cccc(C)c2)cc1	.	-1%	-25%	17%
Cc1sc2ccccc2[n+]1CCc1ccccc1	-15%	.	-7%	.
CCN(CC)/N=N/C1=C2C(C)=CC(C)=NC2N=N1 (stereo not drawn)	.	11%	.	.
CCCCCc1cc(=O)oc2c(C(CCN3CCCC(C)C3)c3ccc(OC)cc3)c(OC)cc(OC)c12 (stereo not drawn)	-15%	.	?	.
Cc1ccc(C)c(Cn2nnc3c(=O)[nH]c(C(=O)NCc4ccco4)nc32)c1	-7%	-17%	-10%	-18%[14.3 µM]
C1CCC(C2C3=C(NC4NCNN42)C2=C(CCCC2)CCC3)CC1 (stereo not drawn)	.	9%	.	.
O=C(C[N+]12CCCc3cccc(c31)CCC2)c1ccc(Cl)c2ccccc12	-12%	.	-4%	.
CCOc1ccc(CCNc2ncnc3onc(-c4ccc(Cl)cc4)c23)cc1OCC	-10%	7.9µM*	-9%	?
Cc1ccsc1C(=O)N(Cc1cc2ccc(F)cc2nc1N1CCC(O)CC1)CC1CCCO1 (stereo not drawn)	-7%	.	5%	.
COc1ccc([C@@]23Oc4cc(OC)cc(OC)c4[C@]2(O)[C@H](O)[C@H](C(=O)N(C)C)[C@H]3c2ccccc2)cc1	+	0.11µM*	0.0001µM*	?
O=C(NNC(=S)Nc1ccc(Cl)cc1)c1ccccc1OC(F)F	13µM*	?	?	?
Cc1cccc(C(=O)NCc2nc(-c3cccc(NC(=O)c4ccoc4C)c3)oc2C)n1	-14%	.	-10%	.
O=C(Nc1ccn(Cc2ccccc2F)n1)c1ccc(COc2ccc(Br)cc2)cc1	.	7.3µM*	.	-29%
COc1ccc(OC)c(/C=N\NC(=O)c2ccc(-c3ccccc3)cc2)c1	-24%	-11%	-26%	?
COC(=O)[C@H]1C(=O)C[C@@](C)(O)[C@@H](C(=O)OC)[C@@H]1c1ccccc1F	.	-11%[46.1 µM]	.	.
O=C(N/N=C/c1c(O)ccc2ccccc12)c1ccc(Br)o1	2.8µM*	?	?	?
CCOC(=O)Nc1cccnc1Sc1ccc(Cl)cc1	20%	-12%[46.1 µM]	2%	20%[46.1 µM]
Cc1nc2ccccc2c(=O)n1/N=C/c1ccc(O)c(O)c1O	-1%	.	-1%	.
COc1cc(/C=N/n2c(-c3ccc4c(c3)NC(=O)CO4)csc2=Nc2cccc(C)c2)ccc1O	-7%	?	?	23µM*
Cc1ccc(S(=O)(=O)NCc2ccc(C(=O)NCCN(Cc3ccccc3)C(C)C)cc2)cc1	-25%	11µM*	?	-29%[46.1 µM]
O=C1Cc2c(-c3ccccc3)cc(-c3cccc(Cl)c3)nc2-c2ccccc2N1	-6%	-21%	-11%	-2%
CC(=NNc1nc2ccccc2o1)c1cc2ccccc2cn1	?	0.35µM*	0.71µM*	0.79µM*
SMILES	Vaccinia mCherry	Marburg entry inh	Vaccinia Venus	LASV entry inh
O=C(C1CCN(Cc2ccccc2)CC1)N1CCN(C/C=C/c2ccccc2)CC1	-7%	14µM*	-16%	?
Cc1cc(C(=O)CSc2nnnn2-c2ccccc2)c(C)n1-c1ccc2c(c1)OCO2	-12%	?	-13%	6.5µM*
COc1ccc(C(=O)N2CCOc3ccc(CN4CCN(c5ccccn5)CC4)cc3C2)o1	-7%	.	-3%	.
COc1cccc(CN2CCCC(c3nc(-c4ccncc4)ncc3-c3ccccc3)C2)c1O (stereo not drawn)	-30%	.	-17%	.
c1ccc(CN2CCN(C3CCCSc4ccccc43)CC2)cc1 (stereo not drawn)	i	16µM*	-11%	?
NCCc1c(-c2ccccc2)n(-c2ccccc2)c2ccccc12	?	13µM*	?	-28%[46.1 µM]
CC[N+](C)(C)c1ccc(/C=C/c2ccnc3ccccc23)cc1	i	.	i	.
Clc1ccc(-n2c(Cc3ccccc3)nnc2SCc2nc(-c3cccs3)no2)cc1	-4%	-28%[46.1 µM]	-6%	?
Fc1ccccc1/C=C/c1ccc2ccccc2n1	-4%	?	-19%	2.5µM*
O=[N+]([O-])c1c(Nc2ccccc2O)cc(Cl)c2nonc12	-24%	?	?	?
O=C(C1=C(O)C(=O)N(CCN2CCOCC2)[C@H]1c1cccnc1)c1cc2ccccc2o1	.	1%	.	.
CC(=O)Nc1ccccc1-c1nc(CNC(=O)c2cc(C)ccc2C)c(C)o1	-5%	.	12%	.
FC(F)Sc1ccc(NC(=S)NC2CCCC2)cc1	-16%	0%[46.1 µM]	-10%	7%
CN(C)[C@H]1CCN([C@@H]2C[S+](=O)([O-])N[C@@H]2COCc2ccccc2)C1	.	.	.	4%[46.1 µM]
CCOc1cccc(C2CC(=O)Nc3cc4c(cc32)OCCO4)c1 (stereo not drawn)	-19%[7.34 µM]	2.2µM*	-22%[7.34 µM]	?
O=C1CCC2=C(CC(O)=C(O)C2)O1	.	5%	.	.
COc1ccc(/C=C/C(=O)Nc2cccc(F)c2)cc1S(=O)(=O)N1CCOCC1	-27%	?	?	5.6µM*
COc1ccc(O)c(CN2CCC3(CCC(CNC(=O)C4CCCO4)O3)CC2)c1 (stereo not drawn)	-3%	.	14%	.
CCOc1ccc(C(=O)NCCc2ccccc2)cc1	i	?	-4%	8.2µM*
Cc1cccc(OCCCC(=O)Nc2ccc(N(C)C)cc2)c1	-17%	6%	-5%	19%
O=c1oc2c(O)c(O)cc3c(=O)oc4c(O)c(O)cc1c4c23	-4%	4.1µM*	-21%	?
CCc1nc2cc(C(=O)N[C@H]3CCCCNC3=O)cc(NC(=O)c3ccccc3OC)c2n1C	i	.	-13%	.
CC(C)[C@@H](OCc1ccccc1)[C@H](C)C=NO[C@H](C)c1cn([C@@H]2COC[C@@H]2O)nn1	.	-6%[14.2 µM]	.	.
CC1(C)CC(=O)C2=C(C1)Oc1nc3ccccc3cc1C2C(C#N)C#N (stereo not drawn)	?	?	11µM*	16µM*
COc1cccc2cc(C(C)N(CCCN3CCOCC3)C(=S)Nc3cccc(C)c3)oc12 (stereo not drawn)	-3%	10µM*	-19%	?
SMILES	Vaccinia mCherry	Marburg entry inh	Vaccinia Venus	LASV entry inh
O=C(Nc1cccc(O)c1)c1cc(-c2ccccc2Cl)on1	-18%	7.1µM*	-6%	5µM*
CC(=O)OC1CCC2(C)C(CCC3C4CC=C(C(C)=O)C4(C)OC(=O)CC32)C1 (stereo not drawn)	?	.	11µM*	.
CCOc1ccc(CCNc2ncnc3onc(-c4ccc(F)cc4)c23)cc1OCC	-15%	.	-8%	?
Cn1c(=O)c2c(ncn2CC(COCc2ccc(Cl)cc2)OCc2ccc(Cl)cc2)n(C)c1=O (stereo not drawn)	.	7.9µM*	?	?
COc1ccccc1N1CCN(C(=O)c2ccncc2)CC1	-12%	-34%	-5%	7%
Cc1nn(-c2ccccc2Cl)c(Cl)c1/C=N/Nc1nc2ccccc2s1	-12%	0.033µM*	5%	1.1µM*
CC(C)(C)NNC(=S)Nc1ccc(S(=O)(=O)N2CCOCC2)cc1	-7%	-8%	-1%	-5%[46.1 µM]
CC(=O)Nc1sc(N/N=C\c2ccccc2Cl)nc1-c1cccs1	11µM*	-16%	?	0%
